# TRb-SRC2 inh: inhibitors of human thyroid hormone receptor beta-SRC2 interaction | TRbeta-SRC2 peptide binding, fluorescence polarization; receptor liganded with 1 µM T3 | 280,000 tested, 0.065% active | Potency, µM (doses to about 106 µM), inactives show at the top dose activity change, negative = inhibition, hits mostly inhibitors | P10828;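 note: plate controls were bound peptide for no effect and peptide without receptor for full effect; nearly all actives have a fitted effect of over 50% in size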
#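 Polarization signal, normalized between peptide-alone and full complex controls, measured compound effects on T3-liganded human TRb LBD (0.6 uM) binding 20 nM Texas Red SRC2 peptide after 5 hr.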
# GoLoco inh red: RGS12 GoLoco-Gai1 interaction inhibition. P63096. Gai1:RGS12 GoLoco peptide FP, rhodamine, 10 min. Potency, µM (top dose mostly 61.6 µM), inactives show at the highest dose activity, negative = inhibition, actives largely listed as inhibitors. 230,000 tested, 0.44% active. AID 880; active = well fitted inhibition curve with a large enough effect, not every such curve was filed as active; inactive = no such curve, though single readings can be large or run the other way; note: nearly all actives have a fitted effect of over 30% in size
# Target sequence (P63096 whole entry, looked up): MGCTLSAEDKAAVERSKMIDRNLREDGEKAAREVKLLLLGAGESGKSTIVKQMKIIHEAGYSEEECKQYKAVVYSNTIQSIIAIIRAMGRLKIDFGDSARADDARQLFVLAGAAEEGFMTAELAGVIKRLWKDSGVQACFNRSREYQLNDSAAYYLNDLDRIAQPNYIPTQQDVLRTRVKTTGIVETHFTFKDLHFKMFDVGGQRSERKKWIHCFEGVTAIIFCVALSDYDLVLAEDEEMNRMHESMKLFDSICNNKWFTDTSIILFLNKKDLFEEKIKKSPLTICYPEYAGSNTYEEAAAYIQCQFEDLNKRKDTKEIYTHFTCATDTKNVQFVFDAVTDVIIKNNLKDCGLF
# TexasRed fluor: alters Texas Red total fluorescence, flagging assay interference. TRb/SRC2 Texas Red total fluorescence interference. Potency, µM (highest dose often 106 µM), inactives show at the highest dose fluorescence change, negative = quenching. 280,000 tested, 0.29% active; active = well fitted curve in either direction with a large enough effect; inconclusive = small, poorly fitted or top-dose-only effect
#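 Human TRb ligand-binding domain at 0.6 uM with 20 nM Texas Red SRC2 peptide in Tris buffer containing 1 uM T3 and 5% DMSO, incubated with compound 5 h at ambient temperature. Total fluorescence (555/632 nm) calculated as parallel + 2 × perpendicular.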
# Tau fluor counter: counter-screen for tau fibril formation inhibitors; tau K18 P301L Alexa594 fluorescence, heparin fibrillization; Potency, µM (doses to about 57.7 µM), inactives show at the top dose activity change, negative = decrease; 280,000 tested, 0.93% active; AID 1463; note: nearly all actives have a fitted effect of over 55% in size
#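 Human tau K18 P301L (15 uM unlabeled, 0.24 uM Alexa 594-labeled) in 100 mM sodium acetate pH 7 with 20 uM heparin, 6 hr at 37 C. ThT 30 uM added, 1 hr ambient; Alexa 594 FP and total fluorescence read at 555/632 nm.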
# Tau fibril FP: blocks human tau fibril formation measured by polarization | P10636 | K18 P301L tau heparin fibrillization, Alexa594 FP, 6 h | Potency, µM (titrated, usually from 57.7 µM), without a hit: at the highest dose activity, negative = inhibition, actives largely listed as inhibitors | 280,000 tested, 0.39% active; note: nearly all actives have a fitted effect of over 55% in size
#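 Quantitative HTS format: compounds meet 15 uM recombinant K18 P301L tau and Alexa 594-tau tracer in 100 mM sodium acetate pH 7; 20 uM heparin triggers fibrillization at 37 C over 6 hr; FP gives the signal.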
# Tau fibril ThT: blocks human tau fibril formation measured by thioflavin T; P10636; recombinant tau K18 P301L, heparin-induced fibrillization, ThT fluorescence; Potency, µM (series often up to 57.4 µM), for the others: at the top dose activity, negative = inhibition, usual class: inhibitors; 270,000 tested, 2.1% active; AID 1460; note: nearly all actives have a fitted effect of over 55% in size
#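 Fibril formation assay: tau K18 P301L at 15 uM with trace Alexa 594 label, heparin inducer 20 uM, pH 7 sodium acetate buffer, 37 C for 6 hr; endpoint ThT signal.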
# Starred values were filed as active, the others as inactive; ? = inconclusive; / = no result given; ! = not confirmed by another sample; [ ] = remark or other dose. Hits are enriched below; roughly 3.1% of the tested compounds scored in any of these assays. Unless noted, calls come from the whole dose curve; as a rule, active = well fitted curve in the direction sought with a large enough effect; inconclusive = small, poorly fitted or top-dose-only effect, or another doubt; inactive = no such curve, though single readings can be large; an effect the other way counts as inactive or inconclusive. Unless noted, % is set by controls: 0 for no effect and ±100 for the full control effect; potency is the fitted concentration of half-maximal effect.
SMILES,TRb-SRC2 inh,GoLoco inh red,TexasRed fluor,Tau fluor counter,Tau fibril FP,Tau fibril ThT
CCOP(=O)(OCC)c1nc(-c2cccc3ccccc23)oc1N1CCCCC1,-5%,4%,0%,-15%,5%,?
COc1ccc(N2C(=O)/C(=C/C=C/c3ccccc3[N+](=O)[O-])C(=O)NC2=S)cc1,5%,7%,-7%,?,?,28µM*
O=C1NC(=O)N(c2cccc(Cl)c2)C(=O)/C1=C\c1ccc(Sc2nc3ccccc3[nH]2)o1,?,-43%,22µM*[fluorescent],?,?,13µM*
O=c1[nH]c(=O)n(-c2ccccc2)c(O)c1/C=C1/C(c2ccccc2)=Nc2ccccc21,5%[53 µM],45%,-1%[53 µM],-5%,-3%,?
CCOc1ccc2nc(N=Nc3c(O)[nH]c(=S)[nH]c3=O)sc2c1,-2%,20%,-7%,?,-1%,2.2µM*
CC1CN=C(Nc2ccc(F)c(Cl)c2)S1 (stereo not drawn),-6%,-5%,-1%,-16%,-5%,-11%
COc1ccc(CC2NC[C@H](O)[C@H]2OC(C)=O)cc1 (stereo partly drawn),-5%,3%,0%,-6%,-3%,-8%
C=CCn1c(O)c(C(C)=Nc2ccc(N(C)C)cc2)c(=O)[nH]c1=O,-8%,0%,0%,?,-3%,18µM*
CN1C(=O)/C(=C/c2cccn2-c2ccc3ccccc3c2)C(=O)NC1=S,-4%,26%,-11%,18µM*[quencher],32µM*,16µM*
ClC(Cl)(Cl)Cl,5%,-12%,0%,/,/,/
Oc1ccc(Cl)cc1Cc1ccccc1,2%[201 µM],-4%,-7%[201 µM],/,/,/
C[C@H]1C(=O)O[C@H]2CCN3CC=C(COC(=O)[C@](C)(O)[C@@]1(C)O)C23 (stereo partly drawn),2%,-2%,-1%,-1%,-3%,1%
COc1cc(C(=O)NCCSc2c(-c3ccccc3)[nH]c3ccccc23)cc(OC)c1OC,-5%,/,-4%,8.9µM*[quencher],-2%,-9%
N#Cc1cc2c(nc1SCC(=O)Nc1ccc(Cl)c(C(F)(F)F)c1)C1CCN2CC1,1%,/,3%,?,?,-3%
CCc1c(C(=O)OC)ncc2[nH]c3cc(OC)c(OC)cc3c12,0%,13%,-3%,16µM*[quencher],6%,?
CCCCC/C=C\C[C@@H](/C=C/C=C\C/C=C\CCCC(=O)O)OO,2%,-12%,-2%,-1%,11%,-5%
O=C(O)c1cc[c]([Hg][Cl])cc1,2%,1.3µM*,-5%,-8%,-12%,?
Oc1ccc(/C=N/NP(=S)(c2ccccc2)c2ccccc2)cc1O,4%,5%,-2%,14µM*[quencher],12%,?
CCCCn1c(NS(=O)(=O)c2ccc(C)cc2)c(C(=O)OCC)c2nc3ccccc3nc21,-27%,27%,-11%,3%,2%,-8%
COC(=O)[C@@H]1C[C@@]2(O)[C@H](O)[C@H](O)[C@H](O)C[C@H]2N1Cc1cccnc1,7%,-18%,-3%,-6%,1%,-6%
COCCCOc1ccnc(CS(=O)c2nc3ccccc3[nH]2)c1C (stereo not drawn),-1%,-10%,-2%,-25%,?,10µM*
